Assay outcomes (PubChem)
Pol beta inh – DNA polymerase beta (human) inhibition. Potency, µM (top dose mostly 114 µM), hits mostly inhibitors. Pol beta primer extension/strand displacement, fluorescence kinetic. actives 1.3% (n = 340,000)
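Pol beta (10 nM) and compounds were preincubated 15 min at room temperature, then 50 nM substrate (final) started primer extension/strand displacement. Reads were taken at 0 and 10 min; concentration-response data were fitted to a four-parameter Hill equation.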
POLK inh – DNA polymerase kappa (human) inhibition. actives 0.53% (n = 400,000). AID 588579. purified Pol kappa, fluorescent DNA synthesis assay, 10 min. Potency, µM (titrated, usually from 107 µM), actives largely listed as inhibitors
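First, compounds were pin-transferred onto 10 nM Pol kappa. After 15 min at room temperature, substrate was added to 50 nM final. Fluorescence was then measured kinetically at 0 and 10 min.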
FEN1 inhibitor – inhibitors of human flap endonuclease 1; P39748; actives 0.35% (n = 390,000); Potency, µM (series often up to 114 µM), usual class: inhibitors; Recombinant FEN1 flap cleavage, fluorescence, 15 min; note: nearly all actives have a fitted effect of over 65% in size
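Concentration–response screening of FEN1 (10 nM): 15 min compound preincubation at room temperature, reaction started with 50 nM substrate and read at 0 and 15 min. Corrected, normalized data were fitted by a four-parameter Hill equation.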
WRN helicase inh – inhibitors of human WRN helicase; Potency, µM (highest dose often 114 µM), hits mostly inhibitors; WRN helicase unwinding, fluorescent forked duplex, kinetic; actives 0.46% (n = 360,000); Q14191; note: nearly all actives have a fitted effect of over 55% in size
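Kinetic fluorescence helicase assay: unwinding of a quenched forked DNA duplex (100 nM final) with 2 mM ATP final raises red fluorescence (525/598 nm). Compounds sat 15 min at room temperature with 20 nM WRN beforehand.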
POLH inh – inhibitors of human DNA polymerase eta; Q9Y253; Potency, µM (titrated, usually from 114 µM), hits mostly inhibitors; actives 1.2% (n = 390,000); recombinant Pol eta, fluorescent DNA replication assay; AID 588591
Target sequence (Q9Y253 whole entry, looked up): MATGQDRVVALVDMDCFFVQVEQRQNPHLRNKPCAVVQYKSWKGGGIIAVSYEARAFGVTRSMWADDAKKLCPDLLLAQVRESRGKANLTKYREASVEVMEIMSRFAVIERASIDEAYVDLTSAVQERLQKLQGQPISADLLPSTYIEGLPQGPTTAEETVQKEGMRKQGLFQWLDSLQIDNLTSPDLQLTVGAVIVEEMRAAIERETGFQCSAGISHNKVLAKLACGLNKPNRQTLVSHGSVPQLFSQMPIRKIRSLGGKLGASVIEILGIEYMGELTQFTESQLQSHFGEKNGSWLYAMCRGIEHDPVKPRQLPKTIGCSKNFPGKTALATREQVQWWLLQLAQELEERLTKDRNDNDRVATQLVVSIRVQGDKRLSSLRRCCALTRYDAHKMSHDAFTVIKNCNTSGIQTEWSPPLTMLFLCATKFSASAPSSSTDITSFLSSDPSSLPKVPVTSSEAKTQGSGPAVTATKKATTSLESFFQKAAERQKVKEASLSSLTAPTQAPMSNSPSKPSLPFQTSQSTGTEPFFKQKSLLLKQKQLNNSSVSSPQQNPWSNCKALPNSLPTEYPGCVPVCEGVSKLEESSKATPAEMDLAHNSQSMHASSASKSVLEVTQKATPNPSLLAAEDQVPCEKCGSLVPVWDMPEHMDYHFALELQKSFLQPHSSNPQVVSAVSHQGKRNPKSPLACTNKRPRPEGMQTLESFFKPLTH
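Pol eta at 10 nM preincubated with compounds 15 min at room temperature; reaction started with fluorescent substrate (50 nM final) and read kinetically at 0 and 10 min.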
POLI inh – inhibitors of human DNA polymerase iota; Pol iota fluorescent replication assay, 10 min; Potency, µM (titrated, usually from 115 µM), usual class: inhibitors; actives 1% (n = 390,000); Q9UNA4; AID 588590
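Fluorescent replication assay read twice, at 0 min and 10 min after adding 50 nM (final) substrate. Enzyme (10 nM) and compounds were first incubated 15 min at room temperature; enzyme-free buffer wells were negative controls.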
Numbers stand for hits; ! = a repeat was not active; [ ] = another dose, or the depositor's remark. Hits are enriched below; roughly 2.4% of the tested compounds scored in any of these assays. Calls come from the whole dose curve; as a rule, active = well fitted curve in the direction sought with a large enough effect; inconclusive = small, poorly fitted or top-dose-only effect, or another doubt; inactive = no such curve, though single readings can be large; an effect the other way counts as inactive or inconclusive.

`COc1cc2nc(N3CCCCC3)nc(NC3CCN(Cc4ccccc4)CC3)c2cc1OC` gave POLK inh inactive, FEN1 inhibitor 40µM and POLI inh inactive.
`CC(C)(C)NS(=O)(=O)c1ccc(CCC(=O)NCc2ccco2)cc1` gave Pol beta inh inactive, POLK inh inactive, FEN1 inhibitor inactive, WRN helicase inh inactive, POLH inh inactive and POLI inh inactive.
For C#CCOCCOCCOCCNc1nc(N2CCN(C(=O)CCCCCCCCCCNC(=O)Cn3cc(CCCCCN)nn3)CC2)nc(N2CCN(C(=O)CCCCCCCCCCNC(=O)[C@@H]([C@H](C)O)n3cc(C)nn3)CC2)n1 the results were POLK inh inactive, FEN1 inhibitor inconclusive, WRN helicase inh inactive, POLH inh inactive and POLI inh inconclusive.
Screening CC(/C=N/n1c(-c2ccc(Cl)cc2)n[nH]c1=S)=C\c1ccco1 returned Pol beta inh inconclusive, POLK inh inconclusive, FEN1 inhibitor inactive, WRN helicase inh inactive[11.6 µM], POLH inh 17.8µM and POLI inh inconclusive.
For O=C(CSCCSCC(=O)c1ccco1)c1ccco1 the results were Pol beta inh 28µM.
Screening COc1ccc(-c2nc3cnc(N4CCOCC4)nc3n(Cc3cccs3)c2=O)cc1 returned POLK inh inactive.
`Cc1ccc(NC(=O)Nc2nnc(SCC(=O)N3CCC(C)CC3)s2)cc1` gave Pol beta inh inactive, POLK inh inactive, FEN1 inhibitor inactive, POLH inh inactive and POLI inh inactive.
Screening Cc1ccc(-c2cc(C(=O)Nc3ccc(S(=O)(=O)Nc4onc(C)c4C)cc3)c3ccccc3n2)cc1 returned Pol beta inh inconclusive, POLK inh inactive, FEN1 inhibitor inactive, WRN helicase inh inactive[11.6 µM], POLH inh 89µM and POLI inh inactive.
For CC[C@H](C)[C@H](NC(=O)[C@H](C)NC(=O)CNC(=O)[C@H](CCCN=C(N)N)NC(=O)[C@H](C)NC(=O)[C@H](CC(C)C)NC(=O)[C@H](CCC(=O)O)NC(=O)[C@H](CC(C)C)NC(=O)[C@H](C)NC(=O)[C@@H](N)CCC(=O)O)C(=O)N[C@@H](Cc1ccccc1)C(=O)N[C@@H](CCC(N)=O)C(=O)N[C@@H](C)C(=O)O the results were POLK inh inactive.
CCN(N=O)c1ccc(/C=C/c2ccnc3ccccc23)cc1 was read as POLK inh inactive, FEN1 inhibitor inactive and POLI inh inactive.
CCN(C(=O)c1cc2c(=O)n(CC)c3ccccc3c2s1)c1cccc(C(F)(F)F)c1 was read as Pol beta inh inactive, POLK inh inactive, FEN1 inhibitor inactive, POLH inh inactive and POLI inh inactive.
OCC1O[C@@H](OC2C(O)C(CO)O[C@@]2(CO)O[C@@H]2OC(CO)C(O)C(O)C2O)C(O)C(O)C1O (some centres not stated) was read as POLK inh inactive.
`Cc1ccc2nc(Cl)c3cc(C(=O)NC4CCC(C)CC4)sc3c2c1` (configuration not stated) gave Pol beta inh inactive, POLK inh inactive, FEN1 inhibitor inactive, POLH inh inactive and POLI inh inactive.
For CCCCc1ccc(-c2ccc(C)cc2O)nc1 the results were Pol beta inh 28µM, POLK inh inactive, FEN1 inhibitor inactive, WRN helicase inh inactive, POLH inh inactive and POLI inh inactive.
CCc1nc2ccc(C(=O)O)cc2nc1CC was read as Pol beta inh inactive, POLK inh inactive, FEN1 inhibitor inactive, WRN helicase inh inactive, POLH inh 14µM and POLI inh inactive.
For O=C(COC(=O)CCN1C(=O)/C(=C\C=C\c2ccccc2)SC1=S)Nc1cc(F)ccc1F the results were Pol beta inh inconclusive, POLK inh inconclusive, FEN1 inhibitor inactive, WRN helicase inh inactive, POLH inh 32µM and POLI inh 25µM.
Screening CC1=CC(c2ccccc2)n2nc(N3C(=O)c4ccccc4C3=O)nc2N1 (configuration not stated) returned Pol beta inh inactive, POLK inh 45µM, FEN1 inhibitor inactive, WRN helicase inh inactive, POLH inh inactive and POLI inh inactive.
`C/C=C\C=C/C(=O)Nc1cccc(C2=NOC3(C2)C[C@@H](C(N)=O)N(C(=O)c2ccccc2)C3)c1` (some centres not stated) gave Pol beta inh inactive.
O=C(COC(=O)c1cc(-c2ccco2)nc2ccccc12)NCc1ccc2c(c1)OCO2 was read as Pol beta inh 28.2µM, POLK inh inactive, FEN1 inhibitor inactive, WRN helicase inh inactive, POLH inh inconclusive and POLI inh inactive.
O=C(CSc1nccn1Cc1ccccc1)NCc1ccco1 was read as Pol beta inh 28µM, POLK inh inactive, FEN1 inhibitor inactive, POLH inh inactive and POLI inh inconclusive.
Screening CCOC(=O)c1c(C)[nH]c(C(=O)OC(C(=O)N(C)C)c2ccccc2)c1C (configuration not stated) returned POLK inh inactive, FEN1 inhibitor inactive and POLI inh inactive.
For Cc1cccc(-c2noc(-c3ccc(NCc4cccnc4)c([N+](=O)[O-])c3)n2)c1 the results were Pol beta inh inactive, POLK inh inactive, FEN1 inhibitor inactive, POLH inh inactive and POLI inh inactive.
For CC(OC(=O)CSc1ccc([N+](=O)[O-])cc1)C(=O)NCc1ccccc1 (configuration not stated) the results were POLK inh inactive, FEN1 inhibitor inactive, WRN helicase inh 50µM, POLH inh inactive and POLI inh inconclusive.
Screening N#CC(Cc1ccc(O)c(O)c1)C(=O)N1CCc2ccccc21 (configuration not stated) returned Pol beta inh inconclusive, POLH inh 7.94µM and POLI inh inconclusive.
`CCOc1ccc(Nc2cc(C)nc3nc(Cc4ccc(Cl)cc4)nn23)cc1` gave Pol beta inh inconclusive, POLK inh inactive, FEN1 inhibitor inactive, POLH inh inactive and POLI inh 79µM.
`CN(C(=O)CC(=O)Nc1ccc2nc3n(c(=O)c2c1)CCCCC3)c1ccccc1F` gave Pol beta inh inactive, POLK inh inactive, FEN1 inhibitor inactive, POLH inh inactive and POLI inh inactive.
For O=C(CNC(=O)c1ccco1)NC1CCCCCC1 the results were POLK inh inactive, FEN1 inhibitor inactive, WRN helicase inh inactive, POLH inh inactive and POLI inh inactive.
`COc1cc2cncnc2cc1OCCCCC(N)=O` gave POLK inh inactive, FEN1 inhibitor inactive and POLI inh inactive.
CCN(CCCNC(=O)c1cc2cc3ccc(OC)cc3nc2s1)c1ccccc1 was read as Pol beta inh 11.2µM, POLK inh 79.4µM, FEN1 inhibitor inactive, POLH inh inconclusive and POLI inh 79.4µM.
Screening O=C1c2ccc(O)c(O)c2C(=O)c2c(O)ccc(O)c21 returned POLK inh 2.8µM.
